What all share (conditions): 25 µM; exposure: 24-48 hpf
For experiment [1], the system named is Danio rerio Tg(wt1b:EGFP) embryo, pronephros. The experiment is described as follows: glomerular separation, fold change vs DMSO control; higher = glomeruli further apart (abnormal). An outline of the steps:
(§1)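 Every feature is expressed as a fold change relative to the averaged DMSO-treated embryos of the same day. The exposure ran from 24 to 48 hpf at 28.5°C, with dechorionated Tg(wt1b:EGFP) zebrafish embryos in HEPES-buffered E3 containing 0.003% PTU, 0.5% DMSO and 25 μM compound. Dorsal pronephros images taken in agarose-filled 96-well plates were reduced to maximum projections, on which 16 reference points were set by hand in Fiji for a macro to compute distances and angles. Values more than 2 SD from the feature mean were not used.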

For experiment [2] the test system is unchanged. As to the kind of experiment: glomerular width (mean of left and right), fold change vs DMSO control; higher = wider glomerulus. The method in brief:
as §1

For experiment [3] the test system is unchanged. As to the kind of experiment: fraction of imaged embryos annotated as normal kidney; higher = less nephrotoxic; extreme values may be limits of the assay. An outline of the steps:
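The value given is the share of embryos in each treatment scored as having a normal kidney. To obtain it, dechorionated Tg(wt1b:EGFP) zebrafish embryos were treated from 24 to 48 hpf at 28.5°C with 25 μM compound in 0.5% DMSO, in 5 mM HEPES-buffered E3 with 0.003% PTU. Pronephroi were imaged by widefield fluorescence (470 nm, 10 z-slices), and every embryo was annotated by hand from maximum projections.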

The test system is the same in experiment [4]. As to the kind of experiment: pronephric angle neck segment to proximal convoluted tubule (mean of left and right), fold change vs DMSO control; higher = larger pronephric angle. The method in brief: as §1

Molecules are shown by their SMILES. Structures can show the parent of a compound that is named as a salt. ± gives the standard deviation or the standard deviation of the averaged measurements.

For the molecule `CCOc1ccccc1OC(c1ccccc1)C1CNCCO1` (stereo not given) [Reboxetine mesylate], the glomerular separation in experiment [1] was 1.16 ± 0.43. Besides, the glomerular width in experiment [2] is 1 ± 0.077. Further, the “fraction of imaged embryos annotated as normal kidney” value (“fraction of imaged embryos annotated” for short) in experiment [3] stood at 0.909. For the same molecule, in experiment [4], the “pronephric angle neck segment” value stood at 0.99 ± 0.0046.
In the case of `OC(c1cc(C(F)(F)F)nc2c(C(F)(F)F)cccc12)C1CCCCN1` (stereo not given) [Mefloquine hydrochloride], the glomerular separation in experiment [1] came to 1.17 ± 0.51. The molecule further displayed a glomerular width in experiment [2] of 1.01 ± 0.019. Moreover, the “fraction of imaged embryos annotated” value in experiment [3] was 0.667. Moreover, the “pronephric angle neck segment” value in experiment [4] is 1.017 ± 0.0068.
The corresponding values for `CC[C@]12CCCN3CCc4c(n(c5ccccc45)[C@@](O)(C(=O)OC)C1)[C@@H]32` [Vincamine] are 0.967 ± 0.23, 0.965 ± 0.01, 0.909 and 1.05 ± 0.057.
The matching figures for `Cc1cc(C2CCCCC2)n(O)c(=O)c1` [Ciclopirox ethanolamine]: 6.61 ± 0.93, 0.503 ± 0.058, 0 and 1.68 ± 0.05.
For the molecule `C=C1C[C@H]2[C@@H]3C=C(C)C4=CC(=O)CC[C@]4(C)[C@H]3CC[C@]2(C)[C@@]1(OC(C)=O)C(C)=O` [Melengestrol acetate], the glomerular separation in experiment [1] is 0.846 ± 0.24. In addition, the glomerular width in experiment [2] amounted to 1.07 ± 0.039. Also, the “fraction of imaged embryos annotated” value in experiment [3] turned out to be 0.917. Further, the “pronephric angle neck segment” value in experiment [4] was determined as 1.02 ± 0.066.

The values are drawn from the supplement of paper PMC7366291.
